Hit rate of the full screen: of about 31,000 compounds, about 360 (1.2%) were called active. How the calls were made is not given here. Shown is part of a subset that was picked to be rich in actives.
biological target: DNA-binding protein inhibitor ID-4 (Homo sapiens) (UniProt P47928); assay: PubChem AID 624137; conditions: small molecule microarray, Flag-ID4 binding, fluorescence F/B;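 further: a binder raises fluorescence above local background on the spot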
Sequence (P47928 whole entry, looked up): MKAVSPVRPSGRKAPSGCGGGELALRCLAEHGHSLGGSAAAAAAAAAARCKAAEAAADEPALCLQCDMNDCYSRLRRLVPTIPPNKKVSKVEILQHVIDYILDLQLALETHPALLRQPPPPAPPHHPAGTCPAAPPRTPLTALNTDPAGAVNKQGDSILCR

Structure (SMILES) | outcome
CCn1c(SCC(=O)Nc2sc3c(c2C#N)CCCC3)nnc1-c1ccccc1O | active
CN(C)c1ccc(NC(=O)CN(C)S(=O)(=O)c2ccc(Br)cc2)cc1 | inactive
C[C@H](CO)N1C[C@H](C)[C@H](CN(C)C(=O)c2ccccc2)OCCCC[C@H](C)Oc2ccc(NS(C)(=O)=O)cc2C1=O | inactive
O=[N+]([O-])c1ccccc1/C=C/CN1CCC(O)CC1 | active
C[C@H](CO)N1C[C@H](C)[C@@H](CN(C)C(=O)C2CC2)Oc2ncc(-c3cccc(F)c3)cc2C1=O | inactive
C[C@@H]1CN([C@H](C)CO)S(=O)(=O)c2ccc(C#CCN(C)C)cc2O[C@@H]1CN(C)C | inactive
CC(C)C#Cc1ccc2c(c1)O[C@H](CN(C)Cc1ccccc1)[C@H](C)CN([C@@H](C)CO)S2(=O)=O | inactive
COc1ccc(CN(C)C[C@@H]2Oc3ccc(NC(=O)Nc4ccc5c(c4)OCO5)cc3CC(=O)N([C@H](C)CO)C[C@H]2C)cc1 | active
C[C@@H]1CN([C@@H](C)CO)C(=O)c2cc(-c3ccccc3F)cnc2O[C@@H]1CN(C)Cc1cccc(F)c1 | inactive
COc1ccccc1-c1cnc2c(c1)C(=O)N([C@@H](C)CO)C[C@H](C)[C@H](CN(C)C(=O)c1ccncc1)O2 | inactive
CC(=O)N(C)C[C@H]1Oc2cc(C#Cc3ccccc3F)ccc2S(=O)(=O)N([C@H](C)CO)C[C@@H]1C | inactive
Cc1ccc(Cc2cncc(O)c2)cc1S(=O)(=O)O | active
COc1cc(S(=O)(=O)NCCN2CCOCC2)ccc1Br | inactive
C[C@H](CO)N1C[C@H](C)[C@H](CN(C)C)Oc2cc(C#Cc3ccccc3F)ccc2S1(=O)=O | inactive
COC(=O)Cc1csc(Nc2c(C)n(C)n(-c3ccccc3)c2=O)n1 | inactive
C[C@H]1CN([C@@H](C)CO)C(=O)c2cc(C3=CCCC3)cnc2O[C@@H]1CN(C)Cc1cccnc1 | inactive
O=C(CSc1nnc(-c2ccccc2)n1-c1ccccc1)c1ccc(F)cc1 | inactive
C[C@H](CO)N1C[C@H](C)[C@H](CN(C)C(=O)C2CC2)OCc2ccccc2-c2ccccc2C1=O | inactive
C/C=C/c1ccc2c(c1)O[C@@H](CN(C)CC1CCOCC1)[C@@H](C)CN([C@H](C)CO)S2(=O)=O | inactive
O=C(C[C@@H]1CC[C@H](NC(=O)C2CCC2)[C@@H](CO)O1)NC1CCCCC1 | inactive
C[C@@H]1CN([C@H](C)CO)C(=O)c2cc(C#CC3CC3)cnc2O[C@@H]1CN(C)Cc1ccccn1 | inactive
C[C@H](CO)N1C[C@H](C)[C@H](CN(C)CC2CC2)Oc2cc(-c3ccc(F)cc3)ccc2S1(=O)=O | inactive
COc1ccc(NC(=O)Cc2nc(-c3cc4ccccc4oc3=O)cs2)cc1 | inactive
CCNC(=O)C[C@@H]1CC[C@H](NC(=O)C2CCC2)[C@@H](CO)O1 | inactive
CN(C)C(=O)C[C@H]1CC[C@@H](NC(=O)C2CC2)[C@@H](CO)O1 | inactive
CC(C)CC#Cc1cnc2c(c1)C(=O)N([C@H](C)CO)C[C@H](C)[C@@H](CN(C)Cc1ccccc1C(=O)O)O2 | inactive
C[C@@H]1CN([C@H](C)CO)C(=O)c2cc(-c3ccncc3)cnc2O[C@H]1CN(C)C | inactive

Structure (SMILES) | outcome
CCCN(C)C[C@@H]1Oc2cc(-c3cccc(C#N)c3)ccc2S(=O)(=O)N([C@@H](C)CO)C[C@@H]1C | inactive
C[C@H]1CN([C@@H](C)CO)C(=O)c2cc(Br)cnc2O[C@@H]1CN(C)C(=O)c1ccccc1F | inactive
C[C@@H]1CN([C@@H](C)CO)C(=O)c2cc(/C=C/c3ccccc3)cnc2O[C@@H]1CN(C)C(=O)CN(C)C | inactive
CC(C)NC(=O)N(C)C[C@@H]1Oc2c(cccc2N(C)C)C(=O)N([C@@H](C)CO)C[C@H]1C | active
Cc1ccc(-c2cnc3c(c2)C(=O)N([C@H](C)CO)C[C@@H](C)[C@@H](CN(C)C(=O)CN(C)C)O3)cc1 | inactive
CC(C)c1cn(CC[C@@H]2CC[C@@H](NC(=O)C3CCC3)[C@@H](CO)O2)nn1 | inactive
CNC[C@@H]1Oc2cc(C#CC3CCCC3)ccc2S(=O)(=O)N([C@@H](C)CO)C[C@@H]1C | inactive
O=C(C[C@@H]1CC[C@@H](NS(=O)(=O)c2ccc(F)cc2)[C@H](CO)O1)NCc1ccc(Cl)c(Cl)c1 | inactive
CCCC#Cc1ccc2c(c1)O[C@@H](CN(C)CCC)[C@@H](C)CN([C@H](C)CO)S2(=O)=O | inactive
C[C@@H]1CN([C@@H](C)CO)C(=O)c2cc(NS(C)(=O)=O)ccc2O[C@@H](C)CCCCO[C@@H]1CN(C)C(=O)c1ccccc1 | active
O=C(N[C@@H]1CC[C@@H](CC(=O)N2CCc3ccccc3C2)O[C@H]1CO)C1CCC1 | inactive
C[C@H](CO)N1C[C@H](C)[C@H](CN(C)CC2CCCC2)Oc2ncc(-c3ccc(F)cc3)cc2C1=O | inactive
Cc1ccc(S(=O)(=O)CCN2CCC(C(F)(F)F)CC2)cc1 | inactive
CCC(=O)N(C)C[C@H]1Oc2ncc(-c3ccc(C)cc3)cc2C(=O)N([C@@H](C)CO)C[C@@H]1C | inactive
CC(C)CC#Cc1cnc2c(c1)C(=O)N([C@@H](C)CO)C[C@H](C)[C@@H](CN(C)C(=O)c1ccc(F)cc1)O2 | inactive
Cc1ccc(-c2ccc3c(c2)O[C@H](CN(C)C)[C@@H](C)CN([C@@H](C)CO)S3(=O)=O)cc1 | inactive
CN(C)C(=O)C[C@H]1CC[C@@H](NC(=O)Nc2cccc(F)c2)[C@H](CO)O1 | inactive
O=C(C[C@@H]1CC[C@H](NC(=O)C2CC2)[C@H](CO)O1)NCc1ccccc1Cl | inactive
CC(=O)N(C)C[C@@H]1Oc2cc(-c3ccncc3)ccc2S(=O)(=O)N([C@@H](C)CO)C[C@H]1C | inactive
O=C(C[C@@H]1CC[C@@H](NC(=O)C2CC2)[C@@H](CO)O1)NCc1ccccc1Cl | inactive
C[C@H](CO)N1C[C@H](C)[C@H](CN(C)C)Oc2cc(C#CC3CC3)ccc2S1(=O)=O | inactive
C[C@H](CO)N1C[C@H](C)[C@H](CN(C)C(=O)c2cccnc2)Oc2ncc(C3=CCCC3)cc2C1=O | inactive
C[C@@H]1CN([C@@H](C)CO)S(=O)(=O)c2ccc(C#CCC3CCCC3)cc2O[C@@H]1CN(C)C | inactive
C[C@H]1CN([C@@H](C)CO)S(=O)(=O)c2ccc(-c3ccccc3F)cc2O[C@H]1CN(C)C(=O)C1CC1 | inactive
COc1ccccc1-c1cnc2c(c1)C(=O)N([C@H](C)CO)C[C@@H](C)[C@@H](CN(C)Cc1ccncc1)O2 | inactive
O=C(C[C@@H]1C[C@H]2c3cc(NC(=O)C4CCOCC4)ccc3O[C@H]2[C@H](CO)O1)NCc1ccc2c(c1)OCO2 | inactive
O=C(C[C@H]1C=C[C@H](NS(=O)(=O)c2ccc(F)cc2)[C@H](CO)O1)NCc1ccncn1 | inactive

Structure (SMILES) | outcome
C[C@H](O)C#Cc1cnc2c(c1)C(=O)N([C@H](C)CO)C[C@@H](C)[C@H](CN(C)CC1CCCCC1)O2 | inactive
C[C@H](CO)N1C[C@H](C)[C@H](CN(C)C(=O)C2CCCCC2)Oc2ncc(C#CC3CC3)cc2C1=O | inactive
C[C@H](CO)N1C[C@H](C)[C@@H](CN(C)C)Oc2ncc(-c3cccc(F)c3)cc2C1=O | inactive
C[C@H]1CN([C@@H](C)CO)C(=O)c2cc(C#Cc3ccccc3F)cnc2O[C@H]1CN(C)C | inactive
CNC[C@H]1Oc2ncc(-c3ccccc3F)cc2C(=O)N([C@H](C)CO)C[C@H]1C | inactive
C/C=C/c1ccc2c(c1)O[C@H](CN(C)C)[C@H](C)CN([C@H](C)CO)S2(=O)=O | inactive
Cc1noc(C)c1NC(=O)N[C@H]1CC[C@H](CC(=O)N2CCCCC2)O[C@@H]1CO | inactive
C/C=C/c1cnc2c(c1)C(=O)N([C@@H](C)CO)C[C@@H](C)[C@@H](CN(C)S(=O)(=O)c1ccccc1F)O2 | inactive
O=[N+]([O-])c1ccccc1CN1CCN(Cc2cccc(Oc3ccccc3)c2)CC1 | inactive
C[C@H](CO)N1C[C@H](C)[C@H](CN(C)C)Oc2ncc(-c3ccncc3)cc2C1=O | inactive
O=C(C[C@@H]1C=C[C@H](NC(=O)CCN2CCCCC2)[C@H](CO)O1)NCc1ccc(Cl)c(Cl)c1 | inactive
CC(=O)N(C)C[C@@H]1Oc2ncc(C#CCc3ccccc3)cc2C(=O)N([C@H](C)CO)C[C@H]1C | inactive
O=C(C[C@@H]1C=C[C@@H](NC(=O)Nc2cccc(F)c2)[C@H](CO)O1)NCC1CCCCC1 | inactive
CC(=O)N(C)C[C@H]1Oc2ncc(-c3cccc(F)c3)cc2C(=O)N([C@@H](C)CO)C[C@H]1C | inactive
C[C@@H]1CN([C@@H](C)CO)S(=O)(=O)c2ccc(C#C[C@@H](C)O)cc2O[C@@H]1CN(C)C(=O)CN(C)C | inactive
C[C@@H]1CN([C@H](C)CO)C(=O)c2cc(C#CC3CCCC3)cnc2O[C@H]1CN(C)S(C)(=O)=O | inactive
C[C@@H]1CN([C@@H](C)CO)C(=O)Cc2cc(NC(=O)Cc3cn(C)c4ccccc34)ccc2O[C@H]1CN(C)Cc1ccc(C(=O)O)cc1 | inactive
Cc1cc2oc(C(=O)Nc3sc4c(c3C(=O)NCc3ccco3)CCC4)c(C)c2cc1C | active
CCC(Oc1cccc(NC(=O)c2ccccc2[N+](=O)[O-])c1)C(=O)c1ccccc1 (stereo not given) | inactive
C[C@@H]1CCCCO[C@@H](CN(C)C(=O)c2ccccc2)[C@H](C)CN([C@@H](C)CO)C(=O)c2cc(NS(C)(=O)=O)ccc2O1 | inactive
C[C@H](CO)N1C[C@H](C)[C@@H](CN(C)C(=O)c2cnccn2)Oc2ncc(-c3ccccc3F)cc2C1=O | inactive
C[C@@H]1CN([C@H](C)CO)C(=O)Cc2cc(NC(=O)Nc3ccc(F)cc3)ccc2O[C@@H]1CN(C)Cc1ccc2c(c1)OCO2 | inactive
Cc1ccccc1NS(=O)(=O)c1cccc(C(=O)Nc2ccccc2[N+](=O)[O-])c1 | inactive
COCC(=O)N[C@H]1C=C[C@H](CC(=O)N2CCCCC2)O[C@H]1CO | inactive
COCC(=O)Nc1ccc2c(c1)[C@H]1C[C@H](CC(=O)NCc3cccnc3)O[C@H](CO)[C@H]1O2 | inactive
COc1cc(NC(=O)COc2ccccc2Br)c(OC)cc1Cl | inactive

Source: PubChem BioAssay AID624137 (Broad Institute, 2012)
